Source: PubChem
Shown are actives, neighbours in structure and some others; about 3.3% of the full set was active somewhere.
MazF activator: MazEF (E. coli) toxin RNase activation; FAM/BHQ RNA-DNA oligo cleavage fluorescence, 5 h; P0AE70; AID 504720; activation, % at 20 µM; 350,000 compounds, 0.32% hits; in the data active = activation above about 50%
Target sequence (P0AE70 whole entry, looked up): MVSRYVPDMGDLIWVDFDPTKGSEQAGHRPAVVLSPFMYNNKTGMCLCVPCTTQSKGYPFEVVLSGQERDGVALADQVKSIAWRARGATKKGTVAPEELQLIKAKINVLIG
SSB-PriA inh: blocks PriA binding to SSB C-terminal tail; AlphaScreen SSBct-PriA binding, biotinylated peptide; AID 1272365; inhibition, % at 33 µM; 430,000 compounds, 0.6% hits; in the data active = inhibition mostly above about 37%, no sharp cut-off; inactive = mostly below about 20%;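 also: plate controls were negative control peptide for no effect and reference peptide for full effect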
BoNT A protease: BoNT A light chain protease inhibition; multiplex microsphere protease substrate cleavage, flow cytometry; inhibition, % at 10 µM; 360,000 compounds, 0.17% hits; also: plate controls were buffer without enzyme for full effect and enzyme alone for no effect
BoNT F protease: BoNT F light chain protease inhibition; Multiplex microsphere protease cleavage assay, flow cytometry; inhibition, % at 10 µM; 360,000 compounds, 0.22% hits; AID 588497; in the data active = inhibition above about 35%, passing the limit was not always enough; inconclusive = no clear call, values can overlap the other calls; also: plate controls were buffer without enzyme for full effect and enzyme alone for no effect
Autofluor counter: compound fluorescence in toxin protease inhibitor counterscreen; AID 624483; compound autofluorescence counterscreen, microsphere flow cytometry; active compounds read high; fluorescence intensity (test concentration not listed); 360,000 compounds, 3.1% hits; in the data active = fluorescence intensity above about 16000; inconclusive = no clear call, values can overlap the other calls
Anthrax LF inh2: anthrax lethal factor protease inhibition; inhibition, % at 10 µM; P15917; AID 588501; multiplex microsphere protease cleavage assay, LF; 360,000 compounds, 0.12% hits; also: plate controls were buffer without enzyme for full effect and enzyme alone for no effect
Numbers without * were called inactive; u = inconclusive; x = no result shown; + = active, no number; ! = not active in a repeat. Rule as the data show it, unless noted: active = inhibition above about 30%; inconclusive = no clear call, values can overlap the other calls; inactive = below that.

SMILES | MazF activator | SSB-PriA inh | BoNT A protease | BoNT F protease | Autofluor counter | Anthrax LF inh2
CCCCc1nc2ccccc2c(=O)n1-c1ccc(Cl)cc1[N+](=O)[O-] | 2.4 | 9.3 | u | -0.8 | 22486* | -0.4
CN(C)c1ccc(/C=C/c2ccc3c4ccccc4ccc3[n+]2-c2ccccc2)cc1 | -10.5 | 75.3 | 62.4* | + | 1663 | -62.2
N#CSCc1ccc(O)c2ncccc12 | x | 111.0* | x | x | x | x
NC(=NOC(=O)Cc1ccc([N+](=O)[O-])cc1)c1ccccn1 | x | 41.8* | x | x | x | x
CC(=O)OCC(=O)c1c[nH]c2ccccc12 | -4.3 | -0.5 | 0.0 | -6.2 | 5991 | -2.8
COc1cccc(S(=O)(=O)Nc2ccc(C(=O)N3CCN(C(=O)c4ccco4)CC3)cc2)c1 | 8.0 | 19.0 | 4.6 | 4.8 | 18332* | -8.6
Cc1cc(C(=O)NCC(c2ccco2)N(C)C)no1 (centres undefined) | 0.6 | -8.6 | 1.9 | 1.2 | 19860* | -3.8
Brc1ccc(-c2nnc3c4ccccc4nc(N4CCOCC4)n23)cc1 | 5.6 | -2.7 | u | 14.5 | 5395 | u
O=C1C2ON(c3ccccc3)C(c3ccncc3)C2C(=O)N1c1ccc(Br)cc1 (centres undefined) | -5.0 | 2.0 | u | -1.2 | 20513* | 2.1
COC(=O)CC1COc2ccccc2N1C(=O)c1ccc(Br)cc1 (centres undefined) | 2.0 | -6.1 | 0.4 | 4.0 | 4286 | 3.6
CCCCc1cc(=O)oc2cc(C)cc(OCC(=O)NCC3CCC(C(=O)O)CC3)c12 (centres undefined) | -4.0 | -8.2 | -0.2 | -6.4 | 5962 | -1.8
COc1ccc(CCNC(=O)CC2Nc3ccccc3NC2=O)cc1OC (centres undefined) | -6.1 | 3.0 | -3.9 | -6.2 | 24834* | -3.2
CCCCCOc1ccc(C(=O)Nc2nc3ccc(Cl)cc3s2)cc1 | x | -22.0 | x | x | x | x
CCCCOC(=O)n1c(SCC(=O)N(C)C)nc2ccccc21 | -1.7 | -11.1 | 6.2 | 6.3 | 20862* | 3.3
O=C(NCc1ccc(C(=O)c2cccs2)s1)C(=O)Nc1ccc2c(c1)OCO2 | x | -9.0 | x | x | x | x
COC(=O)N1CCC(CNS(=O)(=O)c2cccs2)CC1 | x | -20.0 | x | x | x | x
COc1ccc(S(=O)(=O)CCCC(=O)Nc2nnc(-c3ccc4c(c3)OCO4)o2)cc1 | x | -37.0 | x | x | x | x
COc1ccc(C)c2sc(N3CCN(C(=O)c4ccccc4NS(=O)(=O)c4ccc(C)cc4)CC3)nc12 | x | -6.0 | x | x | x | x
COc1ccc2cc(CN(Cc3cccs3)Cc3nnnn3Cc3ccccc3)c(=O)[nH]c2c1 | -7.2 | -7.7 | -0.7 | -2.6 | 24337* | -1.9
O=[N+]([O-])c1cccnc1Sc1ccncc1 | x | 33.6 | x | x | x | x
COc1ccc(CSc2nc(C)cc(=O)[nH]2)cc1Br | -5.5 | -19.7 | 0.4 | 2.5 | 23006* | -0.3
CCN(CC)c1ccc(SS(=O)(=O)O)cc1 | -3.4 | 43.2* | 0.7 | -3.0 | 2579 | -0.1
CC(=O)Nc1ccc(CC(=O)N2CCC(N3CCCC3COCc3ccccc3)CC2)cc1 (centres undefined) | x | -10.0 | x | x | x | x
CC(C)CS(=O)(=O)C1CNC1 | x | -6.0 | x | x | x | x
CC1=CC(C)=Nc2ccc(C)cc2N1 | -25.1 | -1.5 | 0.5 | -8.7 | 18983*! | 2.8
SMILES | MazF activator | SSB-PriA inh | BoNT A protease | BoNT F protease | Autofluor counter | Anthrax LF inh2
COC(=O)c1c(-c2ccccc2)noc1C | 7.4 | -5.2 | -0.2 | -3.1 | 3128 | 2.9
Cc1ccc(-c2nc3cc(C)c(Br)c(C)n3c2Cc2ccsc2)cc1 | x | x | 0.8 | -3.8 | 6312 | 0.6
CCCCCn1c(NC(=O)c2ccco2)c(C(=O)OCC)c2nc3ccccc3nc21 | -4.7 | 7.4 | 10.5 | 5.5 | 2156 | 3.3
O=C(/C=C/c1c(F)cccc1Cl)Nc1ccncc1 | 1.8 | 3.9 | -0.4 | -4.0 | 2564 | 2.5
Clc1cccc(Oc2ncc(CN3CCOCC3)s2)c1 | 2.9 | -10.7 | 2.4 | 3.7 | 21630* | 0.6
O=C(Cn1cnc2ccccc2c1=O)Nc1ccc2c(c1)CCC2 | 3.5 | -6.2 | -1.3 | 1.4 | 23574* | -2.4
O=S(=O)(c1ccc(Cl)cc1)N1CCC(c2nc(-c3ccc(F)cc3)no2)CC1 | x | -1.0 | x | x | x | x
O=C(NCCCS(=O)(=O)N1CCN(c2ccccc2F)CC1)c1cc2ccccc2o1 | x | -7.0 | x | x | x | x
COc1ccc(N2C(=O)NC(NC(=O)c3ccncc3)(C(F)(F)F)C2=O)cc1 (centres undefined) | 0.8 | 0.4 | 0.6 | 2.0 | 22275* | 2.6
COC(=O)c1ccccc1NC(=O)c1cc(-c2cccs2)on1 | -52.1 | -3.6 | 0.7 | 1.9 | 20518* | -1.1
CCOc1ccc2ccccc2c1C(=O)N1CCN(c2ccccc2)CC1 | 1.5 | 5.0 | 5.6 | 5.8 | 21404* | 1.2
O=C(CCc1ccccc1)Nc1cccnc1Cl | 1.6 | -15.7 | 4.9 | 65.5* | 3754 | u
Oc1c(Cl)cc(CN2CCCCC2)c2cccnc12 | x | x | -1.6 | -11.7 | 3025 | -15.1
O=C(COc1ccc(Cl)cc1)Nc1nc2c(F)cccc2s1 | x | -17.0 | x | x | x | x
Cc1cc(C)n2nc(C(=O)N3CCN(c4cc(-n5cncn5)ncn4)CC3)nc2n1 | x | 12.0 | x | x | x | x
CCC1Oc2ccc(C)cc2N(CC(=O)NCCC2=CCCCC2)C1=O (centres undefined) | 4.9 | -7.6 | u | 6.8 | 18757* | 1.0
COc1ccccc1Cc1c(-c2ccc(OC)c(OC)c2)nc2cc(C)c(Br)c(C)n12 | x | x | 1.6 | -0.7 | 4221 | -16.4
C=CCn1c(CCNC(=O)c2cccs2)nnc1SCC(=O)Nc1cccc(F)c1 | -0.5 | 34.6 | 10.2 | 14.0 | 17039* | 1.3
COC(=O)c1ccc(S(=O)(=O)Nc2ccc(CC(=O)NCc3cccs3)cc2)cc1 | x | -16.0 | x | x | x | x
CCOC(=O)C(=NNc1ccccc1)S(=O)(=O)c1ccccc1 | x | -1.7 | x | x | x | x
Cc1ccccc1NC(=O)N1CCCC(c2nc(-c3ccc(C(C)C)cc3)no2)C1 (centres undefined) | -4.5 | -17.9 | 0.0 | -3.2 | 23120* | -3.0
O=C(Oc1c(CN2CCOCC2)cc(Cl)c2cccnc12)c1ccccc1Cl | -2.2 | 46.9* | -2.8 | -0.6 | 4442 | -0.9
O=C(CC1CSc2nc3c(cnn3-c3cccc(Cl)c3)c(=O)n21)N1CCOCC1 (centres undefined) | x | -8.0 | x | x | x | x
Cc1ccc(S(=O)(=O)N2CCSC2C(=O)O)cc1 (centres undefined) | -0.7 | -5.4 | 0.6 | 8.1 | 9796 | -4.5
O=C(NCc1cccs1)c1noc2c1CCCC2 | 2.0 | -2.7 | -2.1 | -3.7 | 11822 | -3.9
SMILES | MazF activator | SSB-PriA inh | BoNT A protease | BoNT F protease | Autofluor counter | Anthrax LF inh2
O=C(COc1ccc(Cl)cc1Cl)Nc1ccc(S(=O)(=O)N2CCOCC2)cc1 | x | 60.0* | x | x | x | x
CN(C)c1ccc(C=C2C=Cc3ccccc32)cc1 | 97.6* | -0.3 | -0.2 | -5.6 | 2953 | -5.7
O=C(O)c1ccc(C2CCCC2)cn1 | x | 100.3* | x | x | x | x
O=S(=O)(NCCCN1CCOCC1)c1cccc2cnccc12 | x | 3.0 | x | x | x | x
COCCN(CCOC)C(=O)c1c[nH]c2ccc(S(=O)(=O)N(C)c3ccc(F)cc3)cc2c1=O | 7.4 | -20.6 | 2.5 | 2.4 | 18595* | 2.7
NS(=O)(=O)c1ccc(N2C(=O)CC(N3C(=O)/C(=C/c4cccs4)SC3=S)C2=O)cc1 (centres undefined) | x | 48.0 | x | x | x | x
COc1cccc(NC(=O)N(CCc2cccs2)C2CC2)c1OC | x | -7.0 | x | x | x | x
Cc1ccc(Cn2c(N)c(S(=O)(=O)c3cccs3)c3nc4ccccc4nc32)cc1 | -15.1 | -10.3 | 6.8 | 6.9 | 18251* | 1.0
